# Results as given in PubChem BioAssay (NCI).
# Compounds without any hit were thinned out: in the full panel of roughly 83,000, 20% have a hit.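 Values shown are percent growth following 48 h exposure of cells in 96-well plates to a single concentration of compound; below 10 was considered active.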 Calls of active or inactive are those of the source.
# Test system: HL-60(TB) leukemia
# Assay: NCI-60 one-dose screen, 48 h (100 = growth as untreated, 0 = no growth, -100 = all killed)
# Settings: 10 µM unless noted
row,SMILES,growth
1,Cc1cc(C)c(C#N)c(SCC(=O)c2sc3c(C#N)c(C)cc(C)[n+]3c2[O-])n1,-39.3% (active)
2,O=c1c2ccccc2c(=O)c2c1sc1c(=O)c3ccc(O)cc3c(=O)c12,-30.6% (active)
3,C=C1C(=O)O[C@H]2[C@H]1CC/C(COC(=O)/C=C\C(=O)NCc1ccc(Cn3c(=O)sn(CCI)c3=O)cc1)=C\CC[C@@]1(C)O[C@@H]21,-34.7% (active)
4,COc1cc(/C=C/c2cc(/C=C/c3ccc(O)c(OC)c3)n(-c3ccccc3)n2)ccc1O,-42.2% (active)
5,COC(OC)c1ccccc1,77.6% (inactive)
6,Cc1cnc(Nc2ccc(OCCN3CCCC3)cc2)nc1Nc1cccc(S(=O)(=O)NC(C)(C)C)c1,-39.7% (active)
7,Cc1ccn2c3c(c(C(=O)O)c2c1)C(=O)c1ccccc1C3=O,73.2% (inactive)
8,CCOC(=O)c1sc2nc(-c3cccc(O)c3)nc(N3CCOCC3)c2c1C,78.3% (inactive)
9,COc1ccc(C(C#N)=C2C=CC(=NO)C=C2)cc1,52.4% (inactive)
10,CSc1nc2c(c(=O)n1C)C1(C(=O)N(Cc3ccccc3)c3ccccc31)c1c(nc(SC)n(C)c1=O)N2,73.4% (inactive)
11,CC(=O)OC1CC2C(C)(C)CCC[C@]2(C)C2=C1C(O)=C(C(C)C)C(=O)C2=O (stereo not given in full),3.12% (active)
12,COc1ccccc1OCC(=O)Nc1sc2c(c1C(N)=O)CCC2,50.1% (inactive)
13,CC(=O)O[C@H]1CC[C@]2(C)[C@H]3CC=C4[C@@H]5CC(C)(C)CC[C@]5(C(=O)OCC(COC(=O)C(Cl)Cl)(COC(=O)C(Cl)Cl)NC(=O)C(Cl)Cl)CC[C@@]4(C)[C@]3(C)CC[C@H]2C1(C)C,33.1% (inactive)
14,COc1cccc(-c2nn(-c3ccccc3)cc2-c2ccnc(NCCCNC(=O)c3ccccc3)c2)c1,23.8% (inactive)
15,O=C(/C=C/C12c3ccccc3C(c3ccccc31)C1C(=O)NC(=O)C12)c1ccncc1 (stereo not given),2.98% (active)
16,Clc1ccc2c(Nc3ccc4oc(NCCN5CCCC5)nc4c3)ccnc2c1,72.3% (inactive)
17,Cc1ccc2c(C)c3c(ccc4ccccc43)c[n+]2c1,94.4% (inactive)
18,CN(C)c1ccc2c(N(C)C)cc(N(C)C)nc2c1,92.1% (inactive)
19,C=C1C(=O)O[C@H]2[C@H]1CC/C(COC(=O)NCc1c[nH]c3ccc(Cl)cc13)=C\CC[C@@]1(C)O[C@@H]21,-32.9% (active)
20,O=C(NNC(=S)Nc1ccccc1)c1cc2ccc1CCc1ccc(cc1)CC2,77.1% (inactive)

row,SMILES,growth
1,COc1cccc(Cn2cc3c(c2)-c2oncc2CC3)c1,1.64% (active)
2,Cc1cc(Nc2ccc(F)cc2)nc(N2CCN(c3ccnc4cc(Cl)ccc34)CC2)n1,7.98% (active)
3,CCN(CC)Cc1cc(Nc2c3ccc(Cl)cc3nc3c(C)cccc23)ccc1O,-19.7% (active)
4,Cc1ccc(-c2nc(C(Cl)Cl)nc3cc(C)nn23)cc1,-1.36% (active)
5,COc1cnccc1-c1nc2ccc3[nH]ncc3c2c2c1CCCC2,35.1% (inactive)
6,COc1ccc(/C=C/C(=O)C(CC2CCC2)C(=O)/C=C/c2ccc(OC)c(OC)c2)cc1OC,-27.5% (active)
7,C=COC(=O)C(C)(C)C,98.9% (inactive)
8,O=[N+]([O-])c1ccc(N/N=C\c2ccccc2[N+](=O)[O-])nc1,109% (inactive)
9,O=C(O)COc1ccccc1F,104% (inactive)
10,O=C(N/N=C/c1ccc(O)cc1O)c1cccc(Nc2ccnc(C(F)(F)F)c2)c1,8.21% (active)
11,N#Cc1nnn(-c2ccc(S(N)(=O)=O)cc2)c1NC(=O)CCl,77.5% (inactive)
12,COc1cc(N2C(=O)c3nccnc3C2=O)cc(OC)c1OC,90.3% (inactive)
13,CCCCCCCCNc1cccc2c1C(=O)c1ccccc1C2=O,73% (inactive)
14,Cc1cc(Nc2ccc(Cl)cc2)nc(NCCCNc2ccnc3cc(Cl)ccc23)n1,-76.8% (active)
15,N#CC1=C(/N=C/c2ccccc2)Oc2c(ccc3ccccc23)C1c1ccc([N+](=O)[O-])cc1 (stereo not given),99.1% (inactive)
16,Cc1ccc(S(=O)(=O)NC(=O)NCCSSCCNC(=O)NS(=O)(=O)c2ccc(C)cc2)cc1,102% (inactive)
17,Cc1cc(C)c(C(=O)c2cccs2)c(C)c1,98.3% (inactive)
18,Cc1ccc(-c2nc(C#N)c(S(=O)(=O)N(C)CCO)o2)cc1,-18.1% (active)
19,COc1ccc([C@@H]2[C@@H](Oc3ccccc3)C(=O)N2c2cc(OC)c(OC)c(OC)c2)cc1F,-53.9% (active)
20,Oc1c(Cl)cc(Oc2cc(Cl)c(O)c(CN3CCOCC3)c2)cc1CN1CCOCC1,86.7% (inactive)
